KDM5B inh: inhibitors of human KDM5B histone demethylase | Q9UGL1 | KDM5B demethylase, FDH-coupled NADH fluorescence (FDH is formaldehyde dehydrogenase) | Potency, µM (doses to about 57.7 µM), most hits filed as inhibitors | 2.6% of 220,000 active; note: nearly all actives have a fitted effect of over 70% in size
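Inhibition is measured as reduced NADH fluorescence generation from FDH coupling to formaldehyde release. Truncated KDM5BΔAP at 200 nM final acts on H3K4me3 peptide (12.5 µM in substrate mix) in pH 7.5 HEPES buffer with Tween-20, 30 min, room temperature.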
HEK293 viab: cell viability loss counter-screen; HEK-293-SNCA-luc viability, GF-AFC fluorescence, 24 h; Potency, µM (series often up to 57.1 µM), hits mostly cytotoxic; 0.12% of 150,000 active; AID 1671193; note: nearly all actives have a fitted effect of over 30% in size
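Cytotoxicity counterscreen: after 24 h compound treatment of genome-edited SNCA-luciferase HEK-293 cells, live-cell protease substrate GF-AFC read by fluorescence after 30 min; activity scaled between DMSO (0%) and medium-only (-100%), curves Hill-fitted.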
SNCA expr inh: reduces expression of the alpha-synuclein gene | 0.17% of 140,000 active | AID 1671194 | HEK-293 SNCA-luciferase knock-in, luminescence, 24 h | Potency, µM (top dose mostly 57.2 µM), most hits filed as inhibitors; note: nearly all actives have a fitted effect of over 45% in size
IP6K1 inh: IP6K1 kinase inhibition; Q92551; AID 1645851; IP6K1 kinase, ADP-Glo luminescence, 2 h; hits give low values; 0.81% of 140,000 active; activity change, % (series mostly up to about 58 µM); in the data active = activity change below about -25%
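ADP-Glo luminescence measures ADP made by human IP6K1 during a 2 h RT reaction with ATP/IP6 (mix at 1.3 mM/130 uM); top library doses 57.5 and 19.1 uM final.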
Numbers stand for hits; - = inactive; ? = inconclusive; . = not tested or not shown; ! = not confirmed by another sample; [ ] = another dose, or the depositor's remark. Sampled rows, rich in hits. Any-hit rate of the full collection: about 2.8%. Unless noted, calls come from the whole dose curve; as a rule, active = well fitted curve in the direction sought with a large enough effect; inconclusive = small, poorly fitted or top-dose-only effect, or another doubt; inactive = no such curve, though single readings can be large; an effect the other way counts as inactive or inconclusive.

SMILES	KDM5B inh	HEK293 viab	SNCA expr inh	IP6K1 inh
COc1cc(/C=C(\C#N)c2nc3ccccc3o2)cc(OC)c1OC	-	.	.	.
COCCn1c(C)nnc1-c1cc(-c2ccnc(C)c2)ccn1	-	-	-	-
CN1CC(=O)N(C2CCNC2)Cc2c(NCC3CC3)ncnc21 (stereo not drawn)	89µM	-	-	-
Cc1cccc(N2CCN(C(=O)c3noc(-c4ccc[nH]c4=O)n3)CC2)c1C	28µM	-	-	-
Cc1cn2nc(C(=O)Nc3ccc4c(c3)OCCO4)cc2c(N2CCSCC2)n1	32µM	-	-	-
CC(=O)NC1(C)CCN(Cc2ccc(-c3cccc4ncccc34)cc2)C1 (stereo not drawn)	40µM	-	-	-
COc1ccc(CC(=O)N2CC[C@@H](CC(=O)O)[C@@H](CC3=NCCc4cc(OC)c(OC)cc43)C2)cc1	31.6µM	-	-	-
Cc1noc(-c2ccn3c(CNC(=O)c4ccc(C)c(C)c4)nnc3c2)n1	?	-	-	-
Cc1ccc(CNCCCn2ccnc2)cc1	-	.	.	.
Cc1coc2c1c(C)cc1oc(=O)c(CC(=O)NCCc3ccc(Cl)cc3)c(C)c12	-	-	-	-
Cc1cccc(C(=O)NC2CCN(c3cc(-c4cccs4)[nH]n3)C2)c1 (stereo not drawn)	11µM	-	-	-
O=C(/C=C/c1ccccc1OC(=O)c1cccs1)c1cc2ccccc2o1	-	.	.	.
CCC(C)Nc1ncnc2c1CN(C1CCNCC1)C(=O)CN2C (stereo not drawn)	35µM	-	-	-
NC(=O)NO	.	-	1.36µM!	-
O=C(N[C@H]1[C@H](O)[C@H](O)C[C@@H]1c1ccc(N2CCOCC2)nc1)c1nc2ccccc2s1	-	-	-	-
O=c1c2nc(-c3ccsc3)ccc2ncn1-c1ccccc1	40µM	-	-	-
O=C(NCCc1ccccn1)c1ccc2nccn2c1	?	-	-	-
O=C(Nc1cccnc1Oc1ccccc1)c1cccc(Cl)c1Cl	-	.	.	.
Cc1noc(-c2ccn3c(CNC(=O)c4ccc5ccccc5n4)nnc3c2)n1	6.3µM	-	?	-
CN(c1ccccc1)c1cc(=O)c2ccnc(-c3ccncc3)c2o1	-	-	-	-
CCN(C(=O)COc1ncnc2ccc(Br)cc12)c1ccccc1	-	.	.	.
Fc1ccc(-c2cnc(COc3ccc(Cl)cc3)o2)cc1	-	.	.	.
CCc1cccc(CC)c1NC(=O)c1nn(C)c(=O)c2ccccc12	-	.	.	.
CCc1noc(-c2ccn3c(CNC(=O)CCCc4ccccc4)nnc3c2)n1	7.1µM	-	-	-
O=C(NC1CCc2nn(CC3CC3)c(=O)n2CC1)c1n[nH]c2ccccc12 (stereo not drawn)	28µM	-	-	-
SMILES	KDM5B inh	HEK293 viab	SNCA expr inh	IP6K1 inh
COCc1ccc2c(c1)c(OC(C)(C)C(=O)NCc1ccncc1)nn2Cc1ccccc1	-	-	-	-
CC(=O)N1CCC(C(=O)N2CCN3C(=O)c4cc(-c5ccc6c(c5)OCO6)ccc4NC(=O)[C@H]3C2)CC1	?	-	-	-
COc1ccc2[nH]c3c(c2c1)CCNC31CCN(Cc2scnc2C)CC1	?	-[12.5 µM]	-	-
Cc1ccc(C2Cn3nnc(-c4noc(-c5ccc(C)s5)n4)c3CO2)cc1 (stereo not drawn)	13µM	-	-	-
Cn1ncc2c(C(=O)NCCCNC(=O)OC(C)(C)C)cc(-c3cccc(F)c3)nc21	.	.	.	-
COc1nccnc1NC1CCN(C(=O)Cc2ccsc2)CC1	31.6µM	-	-	-
CN(C)c1ccc(-c2ccnc(N[C@H]3CO[C@H]4[C@@H]3OC[C@H]4OC(=O)NC3CCCCC3)n2)cc1	32µM	-	-	-
COc1ccc(-c2ccc3nnc(CNC(=O)COc4ccc(F)cc4)n3n2)cc1	28µM	-	-	-
O=C(CCC1CCN(c2cc(NC3CC3)ncn2)CC1)NCc1cc(F)cc(F)c1	-	-	4.5µM	-
Cc1noc(-c2ccn3c(CNC(=O)COc4ccccc4)nnc3c2)n1	12.6µM	-	-	-
Cc1cccc(N2CCN(C(=O)c3noc(-c4ccc[nH]c4=O)n3)CC2)c1	28µM	-	-	-
Cc1ccc(-c2ccc3nnc(CNC(=O)COc4ccccc4)n3n2)cc1	35µM	-	-	-
COc1cccc2c1CCN=C2C[C@H]1CN(C(=O)C2CCC2)CC[C@H]1CC(=O)O	35µM	-	-	-
Cc1ccc(-n2ncc(C(=O)NCc3cccs3)c2C2CCN(C(=O)OC(C)(C)C)CC2)cc1C	-	?	?	-
O=C(NCCc1cccc(F)c1)C1CC(=O)N(c2n[nH]c3ccccc23)C1 (stereo not drawn)	22µM	-	-	-
COCCNC(=O)c1nc(-c2ccsc2)c2ccccn12	40µM	-	-	-
CC(C)CCNC(=O)C1CCNCC1	-	.	.	.
O/N=C1\CCOc2ccccc21	-	.	.	.
O=C(CSc1oc(-c2ccco2)nc1S(=O)(=O)c1ccc(Br)cc1)c1ccccc1	?	-	-	-28
Cc1c(C(=O)O)oc2ccc(S(=O)(=O)Nc3ccccc3)cc12	-	.	.	.
CCc1noc(-c2ccn3c(CNC(=O)c4ccc(OC)cc4)nnc3c2)n1	14µM	-	?	-
CC(=O)Oc1c(-c2ccc(NC(=O)C3CC3)cc2)c(-c2ccc3c(c2)OCO3)nn1-c1cccc(C)c1	35µM	-	-	-
CCn1c(CO)nnc1C1CC(NC(=O)c2oc3cc(OC)ccc3c2C)C1 (stereo not drawn)	28µM	-	-	-
Cc1oc(-c2ccccc2)nc1C(=O)Nc1ccc(F)c(C(N)=O)c1	-	.	.	.
CCCN(C(=O)Cn1nc(Cc2ccncc2)c2ccccc2c1=O)c1ccccc1F	-	.	.	.
SMILES	KDM5B inh	HEK293 viab	SNCA expr inh	IP6K1 inh
O=C(CSc1nnc(-c2cccs2)n1-n1cccc1)Nc1ccccc1	-	.	.	.
Cc1ccc(-c2ccc3nnc(CNC(=O)c4ccc(F)cc4)n3n2)cc1	25.1µM	-	-	-
CN(C)C(=O)c1c[nH]c2cccnc12	126µM	?	-	-
N#Cc1cccc(C(=O)NC(c2cccs2)C2CCCC2)c1 (stereo not drawn)	-	.	.	.
O=C(C1CC1)N(Cc1ccc2c(c1)CN(S(=O)(=O)c1ccccc1)CCO2)c1ccccc1	-	.	.	.
O=C1CC2(CCN(S(=O)(=O)c3ccccc3)CC2)Oc2ccccc21	28.2µM	-	-	-
COCCNc1ncccc1-c1noc([C@@H]2CCCN2C2CCN(C)CC2)n1	32µM	-	-	-
CC(C)(C)C1C/C(=C/c2cccs2)c2nc3ccccc3c(C(=O)O)c2C1 (stereo not drawn)	-	.	.	.
O=C(O)Cn1ccc2cc(OCc3cccc(-c4ccc(F)cc4F)c3)cnc21	35µM	-	-	-
O=C(NCc1cccc(Cl)c1)[C@@H]1CCCN1c1nccc(Nc2ccccc2Cl)n1	.	?	?	-
COc1ccc2[nH]c3c(c2c1)CCNC31CCN(Cc2ccc(C)o2)CC1	20µM	-[12.5 µM]	?	-
